Ten molecules from PubChem BioAssay (NCI) can be followed below.

About 79,000 compounds went through this panel and 15% of them were active in at least one assay; those are over-represented in the sample as a whole. Unmarked numbers belong to inactive results. Active and inactive are the calls of the source. Cut-off read from the data, not from the text of the source: active = growth inhibition above about 70%; inactive = the rest.

Assay [1] in a line: NCI Yeast Anticancer Drug Screen. Data for the rad50 strain (AID 155).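 Note: 0% = growth of vehicle-only cultures of the same strain.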 The conditions noted are these: S. cerevisiae rad50 strain growth inhibition, stronger effect = higher value. An outline of the steps: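 A DNA repair-deficient yeast mutant serves as the test organism; compound-induced growth inhibition is calculated against vehicle-treated cells.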
A short description of assay [2]: NCI Yeast Anticancer Drug Screen. Data for the mec2-1 strain (AID 157). The note with it: S. cerevisiae mec2-1 strain, stronger effect = higher value. In a few lines: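 Cells of the genetically defined mec2-1 yeast strain are incubated with test compound. Inhibition of growth is calculated against vehicle-treated controls.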
Assay [3] can be described thus: NCI Yeast Anticancer Drug Screen. Data for the sgs1 mgt1 strain (AID 161).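 Note: 0% = growth of cultures given vehicle only.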 The conditions noted are these: S. cerevisiae sgs1 mgt1 strain, stronger effect = higher value. An outline of the steps:
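Genetically altered yeast, compound exposure, growth inhibition relative to vehicle.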

The nature of assay [4]: NCI Yeast Anticancer Drug Screen. Data for the cln2 rad14 strain (AID 165).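 Note: 0% = growth equal to vehicle treated cultures.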 The note with it: S. cerevisiae cln2 rad14 strain, stronger effect = higher value. An outline of the steps: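 The screen exposed genetically defined yeast (cln2 rad14) to test compounds and scored growth inhibition relative to vehicle-treated controls.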
Assay [5] can be described thus: NCI Yeast Anticancer Drug Screen. Data for the bub3 strain (AID 167). The conditions noted are these: S. cerevisiae bub3 mutant strain, stronger effect = higher value. In a few lines: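 Inhibition values come from growth of compound-treated mutant yeast normalised to vehicle-treated controls.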
Assay [6] is described as follows: NCI Yeast Anticancer Drug Screen. Data for the mlh1 rad18 strain (AID 175). The note with it: S. cerevisiae mlh1 rad18 strain growth inhibition, stronger effect = higher value. An outline of the steps:
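Compound-treated yeast growth, normalised to vehicle controls. Strain bears defined DNA repair mutations.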

[7] abbreviates: at 5.0 µM (retest, dose inferred, filed as 0.5).
The mark [8] stands for this setting: at 50.0 µM (retest, dose inferred, filed as 5.0).

As for `O[C@H]1[C@H]2c3cc4c(cc3CN3CCC(=C[C@@H]1O)[C@H]23)OCO4`, the growth inhibition is 13% in assay [1] (setting [7]); 98% (active) in assay [1] (setting [8]); 91.5% (active) in assay [1] (at 50.0 µM); 19% in assay [2] (setting [7]); 99% (active) in assay [2] (setting [8]); 93.6% (active) in assay [2] (at 50.0 µM). For the same molecule, the growth inhibition in assay [3] (setting [7]) is 23%; in assay [3] (setting [8]), 98% (active); in assay [3] (at 50.0 µM), 93.2% (active); in assay [4] (setting [7]) it was 77% (active); in assay [4] (setting [8]), 98% (active); in assay [4] (at 50.0 µM), 90.7% (active). For the same molecule, the growth inhibition was 0% in assay [5] (setting [7]); 98% (active) in assay [5] (setting [8]); 91.2% (active) in assay [5] (at 50.0 µM); 26% in assay [6] (setting [7]); 99% (active) in assay [6] (setting [8]); 92.2% (active) in assay [6] (at 50.0 µM).

In the case of `O=C(C=P(c1ccccc1)(c1ccccc1)c1ccccc1)CC(=S)CC(=O)C=P(c1ccccc1)(c1ccccc1)c1ccccc1`, the growth inhibition was 31% in assay [1] (setting [7]); 71% (active) in assay [1] (setting [8]); 97.3% (active) in assay [1] (at 50.0 µM); 18% in assay [2] (setting [7]); 69% in assay [2] (setting [8]); 97.8% (active) in assay [2] (at 50.0 µM). Further, the growth inhibition in assay [3] (setting [7]) was 24%; in assay [3] (setting [8]), 85% (active); in assay [3] (at 50.0 µM), 97.8% (active); in assay [4] (setting [7]) it was -3%; in assay [4] (setting [8]), 61%; in assay [4] (at 50.0 µM), 96.2% (active). For the same molecule, the growth inhibition in assay [5] (setting [7]) is 9%; in assay [5] (setting [8]) it was 88% (active); in assay [5] (at 50.0 µM), 95.9% (active); in assay [6] (setting [7]), 8%; in assay [6] (setting [8]) it was 77% (active); in assay [6] (at 50.0 µM) it was 95.2% (active).

As for `O=c1cc(-c2ccccc2)[nH]c2ccc(N3CCCC3)cc12`, the growth inhibition in assay [1] (setting [7]) was 17%; in assay [1] (setting [8]), 26%; in assay [1] (at 50.0 µM) it was -26.8%; in assay [2] (setting [7]), 7%; in assay [2] (setting [8]), 9%; in assay [2] (at 50.0 µM) it was -4.35%. The growth inhibition in assay [3] (setting [7]) was 13%; in assay [3] (setting [8]) it was 13%; in assay [3] (at 50.0 µM), -29.9%; in assay [4] (setting [7]) it was 0%; in assay [4] (setting [8]) it was 7%; in assay [4] (at 50.0 µM), 7.25%. For the same molecule, the growth inhibition in assay [5] (setting [7]) was 14%; in assay [5] (setting [8]) it was 6%; in assay [5] (at 50.0 µM), -8.65%; in assay [6] (setting [7]) it was 11%; in assay [6] (setting [8]) it was 5%; in assay [6] (at 50.0 µM), 0.5%.

As to `Cc1ccc(S(=O)(=O)Nc2ccccc2Cl)cc1`, the growth inhibition was 11% in assay [1] (setting [7]); 95% (active) in assay [1] (setting [8]); 94% (active) in assay [1] (at 50.0 µM); 11% in assay [2] (setting [7]); 97% (active) in assay [2] (setting [8]); 77.3% (active) in assay [2] (at 50.0 µM). The growth inhibition in assay [3] (setting [7]) is 7%; in assay [3] (setting [8]) it was 99% (active); in assay [3] (at 50.0 µM), 96.5% (active); in assay [4] (setting [7]) it was 6%; in assay [4] (setting [8]), 96% (active); in assay [4] (at 50.0 µM), 88.5% (active). Besides, the growth inhibition in assay [5] (setting [7]) was 5%; in assay [5] (setting [8]) it was 98% (active); in assay [5] (at 50.0 µM), 94.2% (active); in assay [6] (setting [7]), 13%; in assay [6] (setting [8]), 97% (active); in assay [6] (at 50.0 µM), 93.8% (active).

Regarding `CCCCCCCN=C(N)c1ccc(C(=O)OCc2ccccc2)cc1`, the growth inhibition in assay [1] (setting [7]) was 1%; in assay [1] (setting [8]), 86% (active); in assay [1] (at 50.0 µM), 99.5% (active); in assay [2] (setting [7]), -12%; in assay [2] (setting [8]), 76% (active); in assay [2] (at 50.0 µM), 99.8% (active). The growth inhibition is 5% in assay [3] (setting [7]); 95% (active) in assay [3] (setting [8]); 99.8% (active) in assay [3] (at 50.0 µM); -2% in assay [4] (setting [7]); 80% (active) in assay [4] (setting [8]); 99.4% (active) in assay [4] (at 50.0 µM). Further, the growth inhibition is 0% in assay [5] (setting [7]); 77% (active) in assay [5] (setting [8]); 99.4% (active) in assay [5] (at 50.0 µM); 6% in assay [6] (setting [7]); 94% (active) in assay [6] (setting [8]); 99.7% (active) in assay [6] (at 50.0 µM).

In the case of `CN(C)CCCNc1ccc(O)c2sc3ccccc3c(=O)c12`, the growth inhibition was 4% in assay [1] (setting [7]); 14% in assay [1] (setting [8]); 69.7% in assay [1] (at 50.0 µM); -5% in assay [2] (setting [7]); 33% in assay [2] (setting [8]); 34.6% in assay [2] (at 50.0 µM). The growth inhibition in assay [3] (setting [7]) was -5%; in assay [3] (setting [8]), 20%; in assay [3] (at 50.0 µM), 63.6%; in assay [4] (setting [7]) it was -3%; in assay [4] (setting [8]), -11%; in assay [4] (at 50.0 µM), 15.6%. The growth inhibition is 5% in assay [5] (setting [7]); 25% in assay [5] (setting [8]); 24.4% in assay [5] (at 50.0 µM); 0% in assay [6] (setting [7]); 23% in assay [6] (setting [8]); 72% (active) in assay [6] (at 50.0 µM).

Consider `O=C(O)c1ccc2c(c1)CC1(C2)Cc2cc3c(cc2C1=O)CCC3` (stereo not given), for which the growth inhibition is 34% in assay [1] (setting [7]); 34% in assay [1] (setting [8]); 84.3% (active) in assay [1] (at 50.0 µM); 22% in assay [2] (setting [7]); 22% in assay [2] (setting [8]); 83.8% (active) in assay [2] (at 50.0 µM). Moreover, the growth inhibition in assay [3] (setting [7]) is 19%; in assay [3] (setting [8]) it was 19%; in assay [3] (at 50.0 µM), 79.5% (active); in assay [4] (setting [7]), 21%; in assay [4] (setting [8]) it was 21%; in assay [4] (at 50.0 µM) it was 83.1% (active). The growth inhibition was 12% in assay [5] (setting [7]); 12% in assay [5] (setting [8]); 81.8% (active) in assay [5] (at 50.0 µM); 25% in assay [6] (setting [7]); 25% in assay [6] (setting [8]); 79.9% (active) in assay [6] (at 50.0 µM).

Regarding `CSC(SC)(C(=O)O)c1cc(-c2c(Cl)cccc2Cl)no1`, the growth inhibition in assay [1] (setting [7]) was 3%; in assay [1] (setting [8]), 27%; in assay [1] (at 50.0 µM) it was 39%; in assay [2] (setting [7]), 2%; in assay [2] (setting [8]), 42%; in assay [2] (at 50.0 µM), 44%. The growth inhibition in assay [3] (setting [7]) is 7%; in assay [3] (setting [8]) it was 48%; in assay [3] (at 50.0 µM), 95.5% (active); in assay [4] (setting [7]), -1%; in assay [4] (setting [8]), -5%; in assay [4] (at 50.0 µM), 17.1%. Besides, the growth inhibition was 13% in assay [5] (setting [7]); 73% (active) in assay [5] (setting [8]); 51.6% in assay [5] (at 50.0 µM); 0% in assay [6] (setting [7]); 36% in assay [6] (setting [8]); 84.4% (active) in assay [6] (at 50.0 µM).

`C(C#Cc1ccccc1)#CCc1ccccc1`: the growth inhibition was 2% in assay [1] (setting [7]); 17% in assay [1] (setting [8]); 19% in assay [1] (at 50.0 µM); 7% in assay [2] (setting [7]); 16% in assay [2] (setting [8]); 28.9% in assay [2] (at 50.0 µM). Besides, the growth inhibition in assay [3] (setting [7]) was 1%; in assay [3] (setting [8]), 39%; in assay [3] (at 50.0 µM), 54.6%; in assay [4] (setting [7]), 1%; in assay [4] (setting [8]), 7%; in assay [4] (at 50.0 µM), 6.5%. The growth inhibition in assay [5] (setting [7]) was 1%; in assay [5] (setting [8]) it was 13%; in assay [5] (at 50.0 µM), 47.2%; in assay [6] (setting [7]), -1%; in assay [6] (setting [8]), 21%; in assay [6] (at 50.0 µM), 74.1% (active).

Consider `CCN(CC)CCCNc1nccc2c(C)c3[nH]c4ccncc4c3cc12`, for which the growth inhibition was 41% in assay [1] (setting [7]); 54% in assay [1] (setting [8]); 59.4% in assay [1] (at 50.0 µM); 18% in assay [2] (setting [7]); 33% in assay [2] (setting [8]); -2% in assay [2] (at 50.0 µM). The growth inhibition in assay [3] (setting [7]) is 38%; in assay [3] (setting [8]), 43%; in assay [3] (at 50.0 µM), -1.7%; in assay [4] (setting [7]), 19%; in assay [4] (setting [8]), 23%; in assay [4] (at 50.0 µM), 10.1%. In addition, the growth inhibition in assay [5] (setting [7]) is 24%; in assay [5] (setting [8]), 22%; in assay [5] (at 50.0 µM), -6.45%; in assay [6] (setting [7]) it was 48%; in assay [6] (setting [8]), 64%; in assay [6] (at 50.0 µM) it was -36.5%.
